Data as given in PubChem BioAssay AID1159580 (chemical genetic matrix, 2015).
Hit rate of the full screen: of about 5,500 compounds, about 2,000 (36%) were called active. Roughly 18% stayed inconclusive and do not appear here. Cut-off read from the data, not from the text of the source: active = normalized growth mostly below about 0.91 (no sharp cut-off); inconclusive = no clear call, values can overlap the other calls; inactive = mostly above about 0.92. This is one part of the list.

Assay: chemical genetic growth profiling, strain panel (AID 1159580);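 note: tested at 20 µM; growth read once vehicle control cultures reached saturation at 30 °C; 1 = growth at the plate median or of vehicle wells; lower values mean less growth of the strain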
Conditions: S. cerevisiae deletion strains, growth OD

Measured: normalized growth

CCCCCN=C(N)N/N=C\c1c[nH]c2ccc(OC)cc12
inactive: locus YAL013W, strain DEP1, hits give low values 1.01 | locus YAL021C, strain ccr4, hits give low values 0.985 | locus YAL026C, strain drs2, hits give low values 0.928 | locus YAL030W, strain snc1, hits give low values 1.01 | locus YBL061C, strain skt5, hits give low values 1.01 | locus YBR009C, strain hhf1, hits give low values 0.985 | locus YBR021W, strain FUR4, hits give low values 0.989 | locus YBR023C, strain chs3, hits give low values 0.988 | locus YBR171W, strain sec66, hits give low values 1.03 | locus YBR229C, strain ROT2, hits give low values 1 | locus YBR231C, strain swc5, hits give low values 1 | locus YBR279W, strain paf1, hits give low values 1.01 | locus YCL011C, strain gbp2, hits give low values 1 | locus YCL016C, strain dcc1, hits give low values 0.985 | locus YCL029C, strain bik1, hits give low values 1.03 | locus YCL069W, strain vba3, hits give low values 1.02 | locus YCR088W, strain abp1, hits give low values 1.02 | locus YDL005C, strain med2, hits give low values 1.01 | locus YDL035C, strain GPR1, hits give low values 0.989 | locus YDL040C, strain nat1, hits give low values 0.998 | locus YDL074C, strain BRE1, hits give low values 1.01 | locus YDL101C, strain DUN1, hits give low values 1.01 | locus YDL134C, strain PPH21, hits give low values 0.997 | locus YDL185W, strain tfp1, hits give low values 1.06 | locus YDL192W, strain arf1, hits give low values 1.03 | locus YDR001C, strain nth1, hits give low values 1.01 | locus YDR069C, strain doa4, hits give low values 1.02 | locus YDR101C, strain arx1, hits give low values 1.02 | locus YDR137W, strain rgp1, hits give low values 1.07 | locus YDR150W, strain NUM1, hits give low values 1.02 | locus YDR159W, strain sac3, hits give low values 0.965 | locus YDR162C, strain NBP2, hits give low values 0.993 | locus YDR195W, strain ref2 1.01 | locus YDR297W, strain sur2, hits give low values 1 | locus YDR318W, strain mcm21, hits give low values 1.02 | locus YDR334W, strain swr1, hits give low values 1.01 | locus YDR335W, strain msn5, hits give low values 1.01 | locus YDR388W, hits give low values 1.03 | locus YDR392W, strain spt3, hits give low values 0.911 | locus YDR502C, strain sam2, hits give low values 1 | locus YEL003W, strain gim4, hits give low values 1.01 | locus YEL037C, strain rad23, hits give low values 1.01 | locus YEL061C, strain CIN8 (second series), hits give low values 1.01 | locus YEL061C, strain CIN8, hits give low values 0.994 | locus YER015W, strain faa2, hits give low values 0.982 | locus YER016W, strain bim1, hits give low values 1 | locus YER110C, hits give low values 1.05 | locus YER111C, strain swi4, hits give low values 1.02 | locus YER155C, strain BEM2 (second series), hits give low values 0.968 | locus YER155C, strain BEM2, hits give low values 1.01 | locus YER167W, strain BCK2, hits give low values 1.01 | locus YFR010W, strain ubp6, hits give low values 1.03 | locus YGL078C, strain dbp3, hits give low values 1.02 | locus YGL086W, strain mad1, hits give low values 1.01 | locus YGL167C, strain pmr1, hits give low values 1.01 | locus YGL173C, strain kem1, hits give low values 1.01 | locus YGL227W, strain vid30, hits give low values 1.02 | locus YGL240W, strain doc1, hits give low values 1.01 | locus YGL248W, strain PDE1, hits give low values 1 | locus YGL253W, strain hxk2, hits give low values 1.03 | locus YGR078C, strain PAC10, hits give low values 1.02 | locus YGR135W, strain pre9, hits give low values 1.02 | locus YGR229C, strain SMI1, hits give low values 0.997 | locus YGR252W, strain gcn5, hits give low values 1.01 | locus YHR013C, strain ard1, hits give low values 1.03 | locus YHR027C, strain rpn1, hits give low values 1 | locus YHR030C, strain SLT2, hits give low values 1.01 | locus YHR079C, strain IRE1 (second series), hits give low values 1.01 | locus YHR094C, strain hxt1, hits give low values 1.02 | locus YHR129C, strain ARP1, hits give low values 0.999 | locus YHR142W, strain chs7, hits give low values 0.993 | locus YHR200W, strain rpn10, hits give low values 1.04 | locus YIL066C, strain RNR3, hits give low values 0.996 | locus YIL073C, strain SPO22, hits give low values 1.02 | locus YIL125W, strain kgd1, hits give low values 1.01 | locus YIR030C, strain dcg1, hits give low values 1.02 | locus YJL092W, strain hpr5, hits give low values 1.01 | locus YJL095W, strain BCK1 (second series), hits give low values 1.01 | locus YJL095W, strain BCK1, hits give low values 0.987 | locus YJL115W, strain asf1, hits give low values 1 | locus YJL129C, strain trk1, hits give low values 1.02 | locus YJL134W, strain LCB3, hits give low values 1.01 | locus YJL154C, strain vps35, hits give low values 1.01 | locus YJL164C, strain tpk1, hits give low values 0.978 | locus YJL166W, strain qcr8, hits give low values 1.02 | locus YJL168C, strain set2, hits give low values 1.02 | locus YJL187C, strain SWE1 (second series), hits give low values 1 | locus YJL187C, strain SWE1, hits give low values 1
